12-LOX inh: inhibitors of human 12S-lipoxygenase ALOX12; P18054; AID 1671190; purified 12hLO, xylenol orange hydroperoxide absorbance; 580,000 compounds, 1.1% hits; Potency, µM (titrated, usually from 108 µM), hits mostly inhibitors
Target sequence (P18054 whole entry, looked up): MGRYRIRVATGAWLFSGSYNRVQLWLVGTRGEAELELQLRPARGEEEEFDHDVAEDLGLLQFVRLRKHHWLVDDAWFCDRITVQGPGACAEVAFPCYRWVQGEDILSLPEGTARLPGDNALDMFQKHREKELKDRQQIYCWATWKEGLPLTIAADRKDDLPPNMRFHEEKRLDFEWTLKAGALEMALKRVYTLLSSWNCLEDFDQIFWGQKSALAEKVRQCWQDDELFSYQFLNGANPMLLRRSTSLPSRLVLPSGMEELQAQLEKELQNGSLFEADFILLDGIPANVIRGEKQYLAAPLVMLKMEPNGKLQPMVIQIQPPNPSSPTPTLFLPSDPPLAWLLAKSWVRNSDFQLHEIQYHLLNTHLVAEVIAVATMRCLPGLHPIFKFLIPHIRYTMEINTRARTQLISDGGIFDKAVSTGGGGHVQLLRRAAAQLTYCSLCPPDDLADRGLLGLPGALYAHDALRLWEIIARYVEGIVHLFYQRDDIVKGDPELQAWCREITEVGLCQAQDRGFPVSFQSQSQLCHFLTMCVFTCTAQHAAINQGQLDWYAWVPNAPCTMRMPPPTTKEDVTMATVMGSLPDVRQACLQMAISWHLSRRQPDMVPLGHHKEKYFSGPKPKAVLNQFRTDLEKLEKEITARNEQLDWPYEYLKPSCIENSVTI
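Hydroperoxide product was detected by ferrous iron/xylenol orange as the 573 to 405 nm absorbance ratio. Arachidonic acid at 40 uM (final) was turned over for 30 min at room temperature by 150 nM human 12hLO, pH 7.0 Hepes buffer, after 15 min compound preincubation.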
ATXN2 expr inh: reduces ATXN2 reporter expression in HEK-293 cells. HEK-293 ATXN2-luciferase reporter, luminescence, 24 h. Potency, µM (series often up to 57 µM), usual class: inhibitors. 360,000 compounds, 0.72% hits; note: nearly all actives have a fitted effect of over 55% in size
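qHTS (up to 57 uM final) was run with 24 h compound exposure of reporter cells at 37 °C. Each well was multiplexed: SteadyGlo luminescence measured ATXN2-luciferase expression after a fluorogenic Gly-Phe-AFC viability readout (25 uM final).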
S2 tox: reduces viability in counter-screen for ATXN expression inhibitors. S2 cells (HEK-293 line with an ATXN2-luciferase reporter) viability, CellTiter-Fluor protease fluorescence, 24 h. Potency, µM (highest dose often 56.7 µM), actives largely listed as cytotoxic. 400,000 compounds, 0.49% hits; note: nearly all actives have a fitted effect of over 40% in size
HepG2 tox: HepG2 cytotoxicity, counter-screen for TGF-b inhibitors. HepG2 CAGA-GFP viability, ATP luminescence, 18 h. Potency, µM (highest dose often 46.1 µM), most hits filed as cytotoxic. 410,000 compounds, 0.76% hits. AID 588856
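HepG2 CAGA-GFP cells (1000/well, DMEM with 1% FBS) received compound, then TGF-beta at 500 pg/mL final, and were incubated 18 hours at 37 degrees C. Viability was read by CellTiter-Glo luminescence. Media-only wells were set as complete cell-killing and DMSO as no toxicity.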
TGFb inhibitor: TGF-b pathway inhibition; HepG2 CAGA-GFP TGF-b/SMAD3 reporter, GFP fluorescence, 18 h; TGF-beta stimulated, 500 pg/mL final; Potency, µM (doses to about 46.1 µM), actives largely listed as inhibitors; 410,000 compounds, 1.2% hits; AID 588855; note: nearly all actives have a fitted effect of over 65% in size
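TGF-beta reporter screen: HEPG2 CAGA-GFP, 1% FBS, 500 pg/mL TGF-beta final, 18 h; per-cell GFP summed per well; curves fitted and categorized by class.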
Each line names hits and unclear results; the compound was inactive in the other large screens. Shown are actives, neighbours in structure and some others; about 2.7% of the full set was active somewhere. Calls come from the whole dose curve; as a rule, active = well fitted curve in the direction sought with a large enough effect; inconclusive = small, poorly fitted or top-dose-only effect, or another doubt; inactive = no such curve, though single readings can be large; an effect the other way counts as inactive or inconclusive.

CCN1c2cc(C(=O)Nc3cc(C)ccc3OC)ccc2C(=O)N2CCCCCC21 (configuration not stated)	none (no result: ATXN2 expr inh, S2 tox, HepG2 tox, TGFb inhibitor)
CS(=O)(=O)c1ncc(Cl)c(C(=O)N2CCN(c3cccc(Cl)c3)CC2)n1	HepG2 tox 3.5µM, TGFb inhibitor 2.8µM (no result: ATXN2 expr inh, S2 tox)
CCOc1ccccc1CNS(=O)(=O)c1ccc2c(c1)oc(=O)n2C	12-LOX inh 4µM
COc1cc(NS(=O)(=O)c2ccc(NC(=S)NC(=O)c3cccs3)cc2)nc(OC)n1	12-LOX inh 31.6µM
C=CCNc1oc(-c2ccc(-c3ccccc3)cc2)nc1C#N	ATXN2 expr inh inconclusive, S2 tox inconclusive, TGFb inhibitor 10µM (no result: 12-LOX inh)
CC(C)Oc1cccc(C(=O)NC(=S)Nc2cccnc2)c1	none
C=CCN1CCN(C(=O)c2cc3ccccc3oc2=O)CC1	none (no result: ATXN2 expr inh, S2 tox, HepG2 tox, TGFb inhibitor)
CCc1nnc(NS(=O)(=O)c2ccc(NC(=S)NC(=O)c3ccc(F)cc3)cc2)s1	12-LOX inh 22.4µM, S2 tox inconclusive
CC(c1ccccc1)C(CC(=O)O)C(=O)NC1CCCCC1 (configuration not stated)	none
O=C(O)c1ccccc1Nc1ccccc1C(=O)O	none
CCOC(=O)c1cc(NC(=O)c2cccc(-c3cc4ccccc4oc3=O)c2)ccc1N1CCOCC1	12-LOX inh 8.9µM (no result: ATXN2 expr inh, S2 tox, HepG2 tox, TGFb inhibitor)
Cc1nn(-c2ccccc2)c(C)c1CN(C)S(=O)(=O)c1c(Cl)cccc1Cl	none (no result: ATXN2 expr inh, S2 tox, HepG2 tox, TGFb inhibitor)
COc1cccc(/C=C/C(=O)c2c(C)nn3c4ccccc4n(C)c23)c1OC(C)C	none (no result: ATXN2 expr inh, S2 tox, HepG2 tox, TGFb inhibitor)
Cc1nn(-c2ccccc2)c(Cl)c1/C=C/C(=O)c1ccccc1	HepG2 tox 11µM, TGFb inhibitor inconclusive (no result: 12-LOX inh)
COc1cc(NS(=O)(=O)c2ccc(NC(=S)NC(C)=O)cc2)nc(OC)n1	none (no result: ATXN2 expr inh)
COc1ccc(C(=O)c2cn(Cc3ccc(F)cc3)c3ccc(C)cc3c2=O)cc1	ATXN2 expr inh inconclusive, S2 tox 18µM, TGFb inhibitor inconclusive
N#Cc1cccc(CSc2nnc(N3CCCC3)n2-c2cccc(Cl)c2)c1	none (no result: ATXN2 expr inh, S2 tox, HepG2 tox, TGFb inhibitor)
O=C1c2[nH]nc(-c3ccccc3O)c2C(c2cccc(Cl)c2)N1Cc1ccco1 (configuration not stated)	S2 tox inconclusive, HepG2 tox 11µM, TGFb inhibitor inconclusive
NC1=C(Cl)C(=O)c2ccc(S(N)(=O)=O)cc2C1=O	ATXN2 expr inh 3.5µM, S2 tox 3.5µM, HepG2 tox 0.56µM, TGFb inhibitor inconclusive
O[C@@H](COc1cccc2ncccc12)CN1CCN(C2c3ccccc3[C@@H]3[C@H](c4ccccc42)C3(F)F)CC1 (some centres not stated)	ATXN2 expr inh inconclusive, S2 tox 25.1µM (no result: HepG2 tox, TGFb inhibitor)
COc1ccc(Nc2oc(COc3ccc(Cl)cc3)nc2C#N)cc1	ATXN2 expr inh 14.1µM, S2 tox inconclusive
Cn1ccc(CN2CCn3c(nn(-c4ccc(F)cc4F)c3=O)C2)c1	none (no result: ATXN2 expr inh, S2 tox, HepG2 tox, TGFb inhibitor)
COc1ccc(-c2nnc(C[C@@H]3C[C@@H](C(C)C)[C@H](CNCc4ccco4)C=C3C)o2)cc1	none (no result: ATXN2 expr inh, S2 tox, HepG2 tox, TGFb inhibitor)
CCCCOc1ccc(CNn2c(C)nc3ccccc3c2=O)cc1	none
Cc1ccc(/C=C/C(=O)N2CCN(c3ncccn3)CC2)o1	S2 tox inconclusive, TGFb inhibitor 10µM
Cc1cccc(OCCN)c1C	none (no result: ATXN2 expr inh, S2 tox, HepG2 tox, TGFb inhibitor)
O=C(O)CNS(=O)(=O)c1ccc2c(c1)Cc1cc(S(=O)(=O)NCC(=O)O)ccc1-2	12-LOX inh 8.91µM
Cc1cc(=O)oc2cc(OCc3ccc(C(=O)OC(C)C(=O)NC(N)=O)cc3)ccc12 (configuration not stated)	none (no result: ATXN2 expr inh, S2 tox, HepG2 tox, TGFb inhibitor)
CCCOc1cc(C)c(S(=O)(=O)NC2CC(C)(C)NC(C)(C)C2)cc1C	HepG2 tox 11.2µM, TGFb inhibitor inconclusive
Cc1cc(C)c2nc(NNC(=O)c3ccc(S(=O)(=O)N4CCCCC4)cc3)sc2c1	12-LOX inh 10µM, ATXN2 expr inh inconclusive, TGFb inhibitor inconclusive
COc1ccc(CNc2oc(COc3ccc(Cl)cc3)nc2C#N)cc1	TGFb inhibitor inconclusive
Cc1ccccc1NC(=O)c1ccc2ccccc2n1	none (no result: ATXN2 expr inh, S2 tox, HepG2 tox, TGFb inhibitor)
N#Cc1nc(COc2ccc(-c3ccccc3)cc2)oc1NCCCN1CCOCC1	ATXN2 expr inh 31.6µM, S2 tox inconclusive
COC(=O)c1cc(=O)n(-c2ccccc2)c(=Nc2ccccc2)s1	ATXN2 expr inh inconclusive, S2 tox inconclusive, TGFb inhibitor 17.8µM
Cc1cc2c(c(=O)n1Cc1ccc3c(c1)OCO3)C(c1ccccc1Cl)C(C#N)=C(N)O2 (configuration not stated)	none (no result: ATXN2 expr inh, S2 tox, HepG2 tox, TGFb inhibitor)
Cc1ccc(OCc2ccc(-c3nc(C#N)c(N4CCC(C(N)=O)CC4)o3)o2)cc1C	none (no result: ATXN2 expr inh, S2 tox, HepG2 tox, TGFb inhibitor)
O=C(CSc1nc2ccccc2s1)Nc1ccc(F)c(F)c1	12-LOX inh 35.5µM (no result: ATXN2 expr inh, S2 tox, HepG2 tox, TGFb inhibitor)
O=C(CCCN1C(=O)/C(=C/c2cccc(Br)c2)SC1=S)Nc1cccnc1	ATXN2 expr inh inconclusive, S2 tox inconclusive, TGFb inhibitor inconclusive
O=C(NCCCN1CCN(c2ccccc2)CC1)c1cc2c(s1)-c1ccccc1OC2	S2 tox inconclusive, HepG2 tox 14µM, TGFb inhibitor inconclusive
CC(=O)OCCNc1cc(N2CCN(C)CC2)c2noc3c2c1C(=O)c1ccccc1-3	ATXN2 expr inh inconclusive
CC1=C(C(=O)OC2CCCCCC2)C(c2ccccc2Cl)CC(=O)N1 (configuration not stated)	TGFb inhibitor inconclusive

Screening data from PubChem.
